Source: PubChem BioAssay
An excerpt weighted towards active compounds, which were near 6.1% of everything screened.
Luciferase inh – inhibitors of firefly luciferase; P08659; purified firefly luciferase, luminescence, 8 min; Potency, µM (titrated, usually from 57.1 µM), inactives show at the top dose activity change, negative = inhibition, usual class: inhibitors; actives 2.2% (n = 72,000); AID 411; also: % is scaled to controls: 0 for no effect and ±100 for the full control effect; nearly all actives have a fitted effect of over 40% in size
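qHTS concentration-response profiling: light output of P. pyralis luciferase with luciferin and 10 uM ATP, imidazole buffer pH 7.2. Read by luminescence after 8-min room-temperature incubation.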
GBA activity – human lysosomal glucosylceramidase modulation; P04062; purified enzyme, resorufin glucoside fluorescence (screen aimed at inhibitors), 20 min; Potency, µM; actives 1.1% (n = 48,000); AID 360; in the data active = potency below about 15 µM; inconclusive = mostly about 16 µM to 33 µM;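 also: the screen sought inhibitors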
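Wild-type enzyme at 0.2 nM final in 50mM citric acid/KH2PO4, 10mM sodium taurocholate, 0.01% tween-20, pH 5.9, with resorufin beta-D-glucopyranoside at 30 uM final. Compounds titrated, 20 min at RT, red fluorescence read; AC50 from titration.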
PK Bst – alters activity of Bacillus stearothermophilus pyruvate kinase. purified pyruvate kinase, luminescence ATP production; ribose 5-phosphate activator present at AC10. Potency, µM. actives 1.2% (n = 51,000); in the data active = potency below about 11 µM; inconclusive = mostly about 12 µM to 25 µM;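 the screen sought inhibitors and activators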;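 also: scaled between full activation by ribose 5 phosphate and full inhibition by luteolin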
ERK AVP block – blocks ERK signaling stimulated by vasopressin. HEK293-V1b, vasopressin-stimulated pERK AlphaScreen. Potency, µM (top dose mostly 57.5 µM), inactives show at the highest dose activity, negative = inhibition, most hits filed as inhibitors. actives 0.99% (n = 72,000). AID 995; also: % is scaled to controls: 0 for no effect and ±100 for the full control effect; nearly all actives have a fitted effect of over 55% in size
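Overnight-seeded V1b-HEK293 cells in 1% FBS got compound, then vasopressin (25 nM final, 5 min, 37C), then lysis buffer. AlphaScreen detection of phospho-ERK; activity normalized to basal and full-stimulation controls.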
HEK293 cAMP cs – counter-screen for TSHR agonists: cAMP increase in parental HEK293 | parental HEK293 CNG cAMP sensor, membrane potential fluorescence | Potency, µM (series often up to 57.1 µM), without a hit: at the highest dose activation, most hits filed as activators | actives 2.5% (n = 73,000) | AID 938; also: % of control where 0% means no effect; nearly all actives have a fitted effect of over 55% in size
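Parental HEK 293 cells stably expressing a modified CNG channel (no TSHR) report cAMP rise as membrane depolarization. Membrane potential dye with 100 uM RO 20-1724 was loaded for 60 min at room temperature, then compound added for 30 min; fluorescence read at 590 nm.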
TSHR ag – agonists of human thyroid stimulating hormone receptor | P16473 | HEK293-CNG-TSHR cells (CNG channel as cAMP sensor), membrane potential dye, cAMP | Potency, µM (highest dose often 57.1 µM), for inactives: at the top dose activation, usual class: activators | actives 0.48% (n = 73,000); active = well fitted activation curve with a large enough effect in the main read-out, with a control signal flat, not every such curve was filed as active; inconclusive = small, poorly fitted or top-dose-only effect, or a change in a side signal; inactive = no such curve, though single readings can be large or run the other way; % of control where 0% means no effect;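 also: the control signal comes from parental cells without the receptor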
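HEK 293 cells stably expressing TSHR and a modified CNG channel, with CNG-only parental cells as counterscreen, were preloaded 60 min at room temperature with membrane potential dye containing 100 uM RO 20-1724. Compound exposure was 30 min, and depolarization was read as fluorescence at 590 nm.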
The depositor's hits bear a star; i = inactive; u = inconclusive; x = no result given; [ ] = dose if it differs, or a comment. Unless noted, calls follow the shape of the dose curve; as a rule, active = well fitted curve in the direction sought with a large enough effect; inconclusive = small, poorly fitted or top-dose-only effect, or another doubt; inactive = no such curve, though single readings can be large; an effect the other way counts as inactive or inconclusive. Potency is read from the fitted curve at half-maximal effect.

SMILES	Luciferase inh	GBA activity	PK Bst	ERK AVP block	HEK293 cAMP cs	TSHR ag
OCc1ccccc1OCCOc1ccc(Cl)c2cccnc12	-10%	>77	3.5*	u	6%	5%
O=C(CSc1nnc(-c2ccccn2)n1Cc1ccco1)c1ccc(Cl)cc1	1%	>77	x	6%	25µM*	u
COc1ccc(CN/C(C)=C(/C#N)C(N)=O)cc1OC	-2%	>77	>57	-15%	-2%	13µM*
N#Cc1c(NC(=O)C(F)(F)F)sc2c3c(=O)c4ccccc4c(=O)c=3oc3ccccc3c12	-1%[11.4 µM]	x	x	-1%[11.5 µM]	-6%[11.4 µM]	0%[11.4 µM]
Cc1cc(N2CCOCC2)nc2ccc(NC(=O)CCC(=O)N3CCCC(C)C3)cc12 (stereo not given)	25µM*	1.2*	x	-5%	3%	4%
COC(=O)c1ccc(CSc2nc3ccccc3o2)cc1	16µM*	x	i	73%	19%	x
CCCCNN	2%[11.4 µM]	x	x	-2%[11.5 µM]	1%[11.4 µM]	-6%[11.4 µM]
CCCN1Cc2cccc(C(=O)Nc3ccc4c(c3)OCO4)c2C1=O	-2%	>77	x	17%	u	u
COC(=O)CNC(=O)C1(CC(C)C)C=CCN1C(C)=O (stereo not given)	x	x	x	10%	17%	3%
c1csc(-c2csc3nc(CN4CCOCC4)nc(NCc4ccc5c(c4)OCO5)c23)c1	0%	i	>57	13%	13µM*	u
CC(=O)OC[C@H]1O[C@@H](O/N=C(\C)CCC(=O)OC[C@@H]2O[C@H](C#Cc3ccccc3)C=C[C@@H]2Oc2ccc(C)cc2)[C@H](OC(C)=O)[C@@H](OC(C)=O)[C@H]1OC(C)=O	1%[11.4 µM]	x	x	-8%[11.5 µM]	2%[11.4 µM]	-6%[11.4 µM]
CC(C)(C)c1ccc(O)c(CN(Cc2c(O)ccc3ccccc23)C2CCCCC2)c1	5%[11.4 µM]	x	x	10%[11.5 µM]	1%[11.4 µM]	4%[11.4 µM]
CCCC(=O)Nc1nc2ccc(OCC)cc2s1	13µM*	x	x	x	-4%	-9%
CCc1nc(SCCO)c2oc3ccccc3c2n1	-3%	u	i	u	2%	-14%
CCOC(=O)c1ccc(Oc2nc(NC(C)(C)C)nc(N(C)C)n2)cc1	-2%	x	>57	-4%	25µM*	u
O=c1[nH]c(=S)c2[nH]c(=O)n(-c3ccccc3)c2[nH]1	0%[11.4 µM]	x	x	-15%[11.5 µM]	u	u
O=C(C1CC1)N1CCc2cc(S(=O)(=O)NCC3COc4ccccc4O3)ccc21 (stereo not given)	2%	>77	>57	-8%	u	u
O=C(c1ccncc1)N1CCC2(CC1)CN(c1ccccn1)C2	1%[11.4 µM]	x	x	-20%	7.9µM*	u
C=CCNc1oc(-c2ccc(OCC)cc2)nc1C#N	-2%	u	5.3*	u	-2%	7%
CCN(CC)CCCCn1c(-c2ccccc2)nc2c(NCCOC)nc(C)nc21	x	x	x	11%	7%	8%
CCOC(=O)N1CCN(C2OC(=O)c3ccccc32)CC1 (stereo not given)	1%[25.5 µM]	x	>26	x	x	x
CC(C)C[C@@H](CC(=O)N[C@@H](CCC(=O)O)CC(=O)O)NC(=O)[C@@H]1CNCC[C@H]1NC(=O)C[C@@H](NC(=O)C[C@H](CO)NC(=O)[C@@H]1CCCC[C@H]1N)C(C)C	x	x	x	x	8%	10%
CC(C)(C)c1ccc(-c2nnc(SCC(=O)O)n2N)cc1	16µM*	>77	x	15%	16%	-4%
O=C(CSc1nnc(-c2ccccc2)o1)Nc1ccccc1F	3%	x	x	-21%	1%	17%
CCc1nc(N2CCC(C)CC2)c2oc3ccccc3c2n1	1%	>77	x	20%	16µM*	u
OCc1cn(-c2ccccc2)nc1-c1ccc2c(c1)OCCO2	-19%	>77	x	25µM*	-9%	-5%
O=C(O)CCSc1nc2ccc(Br)cc2[nH]1	-3%	>77	x	27%	7%	-1%
O=C(Oc1ccccc1)N1CCC2(CCCN(c3ccccn3)C2)CC1	0%[11.4 µM]	x	x	4%	20µM*	u
COc1ccc(-c2nn(-c3ccccc3)cc2C(=O)O)cc1	1%	x	x	x	4%	1%
